This passage reports inhibition results from PubChem BioAssay AID1850 (Southern Research Specialized Biocontainment Screening …, 2009).

Hit rate of the full screen: of about 310,000 compounds, about 1,000 (0.32%) were called active. The rule behind the calls is not given here. Not all results are given here. Potency and affinity values are given separately.

A short description of this experiment: Inhibition of PhoP regulon, Salmonella typhi GFP reporter cells, confirmation, 4 h (AID 1850).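 Note: 0% = induced wells with vehicle and 100% = uninduced wells.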 The following applies: Salmonella Typhi PhoP-promoter GFP reporter, fluorescence, at 50 µM, active compounds read high.
Regarding `COc1ccc(C(=O)NCCc2cc3ccc(C)c(C)c3[nH]c2=O)cc1OC`, the inhibition was -4.33% (inactive).

`O=C1OCC(CO)(CO)N=C1NNc1cc(Cl)ccc1Cl`: the inhibition was 6.11% (inactive).

Turning to `O=C1OCC(CO)(CO)N=C1NNc1ccccc1Cl`, the inhibition is 8.82% (inactive).

On to `Cc1cc(C)c(NC(=O)C2CCCN2CCO)c(C)c1` (centres undefined), for which the inhibition is 6.37% (inactive).

For `NC1=NC2(CCCC2)N=C(Nc2ccccc2)N1`, the inhibition was 0.23% (inactive).

Consider `Cc1cc(C)cc(NC2=NC3(CCCCC3)N=C(N)N2)c1`, for which the inhibition is 18% (inactive).

Regarding `Cc1ccc(NC2=NC3(CCCCC3)N=C(N)N2)c(C)c1`, the inhibition was 8.94% (inactive).

`Cc1cccc(NC2=NC3(CCCCC3)N=C(N)N2)c1C`: the inhibition was 1.1% (inactive).

Take `Cc1ccc(C)c(NC2=NC3(CCCCC3)N=C(N)N2)c1`: the inhibition was -8.53% (inactive).

Regarding `COc1ccc(OC)c(NC2=NC3(CCCCC3)N=C(N)N2)c1`, the inhibition was -2.55% (inactive).

Consider `COc1ccc(OC)c(NC2=NC3(CCCC3)N=C(N)N2)c1`, for which the inhibition is -3.8% (inactive).

As to `Cc1ccccc1NC1=NC2(CCCC2)N=C(N)N1`, the inhibition is -0.71% (inactive).

On to `COc1ccc(S(=O)(=O)N2CCCc3ccccc32)cc1[N+](=O)[O-]`, for which the inhibition is 1.36% (inactive).

Turning to `Clc1ccc(-c2c[n+]3c(n2-c2ccccc2)SCC3)cc1`, the inhibition was 22.2% (inactive).

Regarding `CCc1cc2cc(C)ccc2nc1SCC(=O)Nc1cc(C)on1`, the inhibition is -6.66% (inactive).

With `COc1cccc(CNC(=O)CC(NC(=O)c2ccccc2)c2ccccc2)c1` (centres undefined), the inhibition is -2.43% (inactive).

As to `O=[N+]([O-])c1cc(NCCO)c(N2CCCCCC2)c2nonc12`, the inhibition is -4.05% (inactive).

Consider `CCCS(=O)(=O)N1CCC(C(=O)NC2CCCC(C)C2C)CC1` (centres undefined), for which the inhibition is 3.41% (inactive).

With `C[C@H](NC(=O)[C@@H]1Cc2ccccc2CN1)C(=O)Nc1ccc2c(c1)OCCO2`, the inhibition is -6.47% (inactive).

For `CCc1cccc2c(C(=O)COC(=O)c3ccccc3)c[nH]c12`, the inhibition is -6.08% (inactive).

In the case of `CCc1cccc2c(C(=O)COC(=O)c3ccc(O)cc3)c[nH]c12`, the inhibition was -22.3% (inactive).

Regarding `O=C(c1ccco1)N1CCN(C(=O)C23CC4CC(CC(C4)C2)C3)CC1`, the inhibition is -6.11% (inactive).

Regarding `O=C(O)c1ccc(Nc2nc3ccc(Cl)cc3[nH]2)cc1`, the inhibition is -11.1% (inactive).

Take `O=C(O)c1ccc(-c2nnn(Cc3cccc(C(F)(F)F)c3)n2)cc1`: the inhibition is 16.4% (inactive).

As to `CC1CCC(NC(=O)c2ccc(S(C)(=O)=O)cc2)CC1` (centres undefined), the inhibition was -20% (inactive).

Turning to `CCc1ccc(NC(=O)[C@H](C)NC(=O)C2CCN(C(=O)[C@@H](N)C(C)C)CC2)cc1`, the inhibition is 3.36% (inactive).

On to `Cc1oc(-c2cccc(Cl)c2)nc1CN1CCC(C(=O)NC2CC2)CC1`, for which the inhibition is -4.63% (inactive).

For `Cc1oc(-c2cccc(Cl)c2)nc1CN1CCC(C(=O)NCC2CCCO2)CC1` (centres undefined), the inhibition is 1.34% (inactive).

For `CCN1CCN(CCNC(=O)C2CCN(Cc3nc(-c4ccc(Cl)cc4)oc3C)CC2)CC1`, the inhibition is 6.8% (inactive).

In the case of `CCN(CCNC(=O)C1CCN(Cc2nc(-c3ccc(Cl)cc3)oc2C)CC1)c1ccccc1`, the inhibition is 6.02% (inactive).

On to `COCCCNC(=O)C(F)(F)C(F)(F)C(=O)NCCCOC`, for which the inhibition is -11.6% (inactive).

Consider `S=C(NCCc1ccccn1)Nc1ccccc1`, for which the inhibition is 7.23% (inactive).

Consider `Cc1cc(C)c(NC(=O)COc2nncc3ccccc23)c(C)c1`, for which the inhibition was -9.5% (inactive).

On to `Cc1cccc(C)c1NC(=O)C[N+](C)(C)CC(O)COc1cccc2ccccc12` (centres undefined), for which the inhibition is -1.2% (inactive).

Consider `CCn1cc(/C=C/C(=O)c2ccc(O)cc2)c(C)n1`, for which the inhibition is 2.07% (inactive).

Regarding `O=c1c2ccccc2nc(-c2ccc([N+](=O)[O-])cc2)n1-c1ccccc1`, the inhibition was -1.83% (inactive).

Consider `O=S1(=O)NC(=NC2CCCCCC2)c2ccccc21`, for which the inhibition was -8.09% (inactive).

With `c1ccc2c(c1)C(=NCC1CCCO1)NC2=NCC1CCCO1` (centres undefined), the inhibition was -5.37% (inactive).

`CCOC(=O)[C@@H]1[C@H]2COc3cc(OC)ccc3[C@H]2N2C(=O)N(c3ccc(C(F)(F)F)cc3)C(=O)[C@@]12C`: the inhibition is -14.6% (inactive).

With `CCOC(=O)c1c(C)[n+]([O-])c2ccc3c(non3O)c12`, the inhibition was -9.19% (inactive).

In the case of `CC(=O)c1c(C)[n+]([O-])c2ccc3c(non3O)c12`, the inhibition is 14.6% (inactive).

Consider `CCCn1c(SCC(=O)OCc2ccccc2)nc2c1c(=O)n(C)c(=O)n2C`, for which the inhibition was -3.63% (inactive).

Turning to `Cc1ccc(S(=O)(=O)N(C)C)cc1NC(=O)COC(=O)/C=C/c1ccc2ccccc2n1`, the inhibition was -5.07% (inactive).

Take `CCOc1ccc(NC(=O)C(=O)NCCN2CCN(S(=O)(=O)c3ccccc3)CC2)cc1`: the inhibition was 3.61% (inactive).

With `O=C1[C@@H]2C(c3cccnc3)=NO[C@@H]2C(=O)N1c1ccc(Br)cc1`, the inhibition was -5.51% (inactive).

On to `Oc1cccc2cc3cccc(O)c3c(O)c12`, for which the inhibition is 7.19% (inactive).

For `COc1cc2cccc(OC)c(=O)c2c(O)c1OC`, the inhibition is -19.1% (inactive).

In the case of `Cc1ccc(S(=O)(=O)NCC2CCC(C(=O)N3CCN(C)CC3)CC2)cc1` (centres undefined), the inhibition was 5.88% (inactive).

As to `CC(C)(C)Cc1nnc(NS(=O)(=O)c2ccc([N+](=O)[O-])cc2)s1`, the inhibition was -2.4% (inactive).

On to `CC(Nc1nc(-c2ccccc2)nc2ccccc12)c1ccccc1` (centres undefined), for which the inhibition was 18% (inactive).

Consider `CC(Nc1nc(N2CCN(S(C)(=O)=O)CC2)nc2ccccc12)c1ccccc1` (centres undefined), for which the inhibition was -4.59% (inactive).

On to `OCCNc1nc(N2CCCCC2)nc2ccccc12`, for which the inhibition was 4.37% (inactive).

Take `CC(Nc1nc(N2CCNCC2)nc2ccccc12)c1ccccc1` (centres undefined): the inhibition was 17.9% (inactive).

In the case of `CC(C)S(=O)(=O)c1nsc2nc(=O)c(/C=C3\C=Nc4ccccc43)c(N)n12`, the inhibition is -9.31% (inactive).

In the case of `Cc1occc1C(=O)NNC(=O)Nc1ccc([N+](=O)[O-])cc1`, the inhibition is 0.48% (inactive).

In the case of `CC(C)(Oc1ccc(Cl)cc1)C(=O)NCCN1C(=O)S/C(=C/c2cccnc2)C1=O`, the inhibition was -8.14% (inactive).

On to `O=C(CN1CCN(Cc2ccc3c(c2)OCO3)CC1)Nc1ccc(F)cc1`, for which the inhibition is 2.19% (inactive).

With `O=C(O)C1C2C=CC(O2)C1C(=O)NCc1ccc2c(c1)OCO2` (centres undefined), the inhibition is 4.49% (inactive).

With `O=C(O)C(Cc1c[nH]c2ccccc12)NS(=O)(=O)c1ccc2ccccc2c1` (centres undefined), the inhibition was -4.9% (inactive).
